# Active and inactive are the calls of the source. Unless noted, how the calls were made is not given here.
# Experiments:
# [1] = system: Hepatitis C virus NS3 helicase; experiment: blockers of NS3h binding to ssDNA – biochemical, fluorescence polarization, LOPAC1280 library, primary screen (AID 687035; in the data active means inhibition above about 37%); details: Purified HCV NS3 helicase, Cy5-dT15 ssDNA binding fluorescence polarization; stronger effect = higher value; concentration not given here
# [2] = compounds altering Cy5-DNA-NS3h complex signal – biochemical, LOPAC1280, artefact control for HCV NS3 helicase inhibitor project (AID 687037); details: Cy5-DNA-NS3h complex fluorescence interference counterscreen
# [3] = viability loss with induced miR-34 in A549 – imaging, A549 dox-inducible miR-34, nuclei and caspase counts, primary screen (AID 1347080;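 active means compounds whose cell count with miR-34 switched on is under 0.7 times the count with it off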); details: A549 miR-34 inducible, Hoechst nuclei count, 48 h
# [4] = compounds altering HSF1 focus formation in cells – imaging, Selleck Cancer Library (AID 1347162; in the data active means plate-normalised HSF1 focus index below about 0.46); details: human cells, HSF1 nuclear foci imaging, at 10 µM; SSMD: measured here: HSF1 foci SSMD mean; cell count: measured here: cell number; plate-normalised HSF1 focus index: stronger effect = lower value
# [5] = blockers of cellular phospholipid synthesis – cell-based, LOPAC library, screen 4, primary screen (AID 1347384); details: animal cells, phospholipid biosynthesis inhibition screen; at 10 µM
# [6] = galactose survival enhancers in mitochondrial complex I cybrids – cell-based, galactose medium, ATP luminescence, primary screen (AID 1645843;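 active means z-score of at least 1.8 in each of two replicates, scored against plate mean and spread of sample wells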;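 further: positive z means more ATP and so rescue of galactose-driven cybrid death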); details: complex I mutant cybrid cells, 72 h, stronger effect = higher value
# [7] = compounds altering viability of human ES cells (AID 493140); details: human embryonic stem cell survival screen; stronger effect = higher value;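 further: cells exposed to compounds for four days before counting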
# [8] = chitosan synthesis blockers in C. neoformans – flow cytometry, Cibacron Brilliant Red staining (AID 1347148); details: Cryptococcus neoformans chitosan, stronger effect = lower value; at 10 µM unless noted;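 further: compound exposure lasted three days at 37 degrees C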
# [9] = target: NAD(+) hydrolase SARM1 (Homo sapiens) (UniProt Q6SZW1); experiment: blocking NAD cleavage by SARM1 SAM-TIR – cell lysate, NAD-Glo luminescence (AID 1508614;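 active means compound whose remaining NAD level is above about 45 nM, limit read from the data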); details: SAM-TIR HEK293T lysate NADase, at 1 µM, stronger effect = higher value
# Sequence of NAD(+) hydrolase SARM1 (Homo sapiens) (Q6SZW1 whole entry, looked up): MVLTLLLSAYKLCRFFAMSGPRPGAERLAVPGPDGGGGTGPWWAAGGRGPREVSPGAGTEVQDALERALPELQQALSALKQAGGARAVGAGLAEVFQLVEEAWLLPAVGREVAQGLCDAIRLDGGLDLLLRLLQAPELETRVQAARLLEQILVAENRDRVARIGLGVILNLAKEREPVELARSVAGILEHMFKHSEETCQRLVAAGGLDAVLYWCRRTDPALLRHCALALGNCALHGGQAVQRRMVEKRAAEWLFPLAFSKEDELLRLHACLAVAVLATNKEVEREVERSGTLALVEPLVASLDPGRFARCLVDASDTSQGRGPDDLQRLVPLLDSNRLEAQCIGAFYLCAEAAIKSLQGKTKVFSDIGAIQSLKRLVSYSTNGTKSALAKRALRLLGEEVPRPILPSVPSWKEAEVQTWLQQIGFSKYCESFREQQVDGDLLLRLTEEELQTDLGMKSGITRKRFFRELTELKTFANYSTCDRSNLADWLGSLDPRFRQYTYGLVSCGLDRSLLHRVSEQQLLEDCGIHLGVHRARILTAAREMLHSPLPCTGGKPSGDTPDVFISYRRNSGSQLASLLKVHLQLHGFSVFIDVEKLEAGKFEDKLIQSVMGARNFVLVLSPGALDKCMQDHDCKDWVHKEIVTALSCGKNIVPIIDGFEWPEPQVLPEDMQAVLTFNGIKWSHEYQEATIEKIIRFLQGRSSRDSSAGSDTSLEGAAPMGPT
# [10] = MELAS cybrid and Rieske KO viability enhancers – cell-based, MELAS cybrids, Rieske KO mouse fibroblasts, CellTiter-Glo, primary screen (AID 1508586;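 active means mean z-score across replicates of 1.96 or higher in either the MELAS or the Rieske mutant cell line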;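 further: z relative to plate mean and SD of compound and empty wells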); details: low glucose
# [11] = compounds altering circadian rhythm period length – cell-based, LOPAC library, luminescence reporter (AID 2774); details: circadian reporter cells, at 7 µM, actives lie on both sides;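 further: values are relative to mean of DMSO wells on each plate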
# [12] = P. berghei load reduction in hepatocytes – cell-based, HepG2, luciferase luminescence, HepG2 viability, primary screen (AID 624349; in the data active means parasite load remaining mostly below about 12%, no sharp cut-off; inactive means mostly above about 10%;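 further: 100% = mean of DMSO negative control wells on the same plate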); details: P. berghei liver stage in HepG2, luciferase luminescence, concentration not given here; parasite load remaining: stronger effect = lower value; viability: measured here: HepG2 viability without parasites
# [13] = stronger effect = lower value, cell number ratio, induced over uninduced
# [14] = measured here: relative caspase fold change +Dox/-Dox
# [15] = measured here: total cells with miR-34 induction, stronger effect = lower value
# [16] = measured here: total cells without miR-34 induction
# [17] = MELAS cybrid survival, CellTiter-Glo 48 h, stronger effect = higher value
# [18] = Rieske KO mouse fibroblast survival, CellTiter-Glo 72 h
smiles,measurement,setting,value
O=C1c2ccccc2C(=O)c2c(NCCc3ccc(O)cc3)ccc(NCCc3ccc(O)cc3)c21,inhibition,[1],13% (inactive)
same,fluorescence ratio (interference),[2],1.1 (inactive)
same,fold change,[3]; [13],1.15 (inactive)
same,fold change,[3]; [14],1.12
same,cell count,[3]; [15],4510
same,cell count,[3]; [16],3920
same,SSMD,[4],0.452
same,cell count,[4],6780
same,plate-normalised HSF1 focus index,[4],1.04 (inactive)
same,outcome,[5],active
same,z-score,[6],-0.96 (inactive)
COC(=O)C1=C(C)NC(C)=C(C(=O)OC)C1c1cccc(NC(=O)NCCCN2CCC(c3cccc(OC)c3)CC2)c1,fold change,[3]; [13],1.58 (inactive)
same,fold change,[3]; [14],0.349
same,cell count,[3]; [15],2200
same,cell count,[3]; [16],1390
same,outcome,[5],inactive
same,z-score,[6],-1.35 (inactive)
CC[C@H]1OC(=O)[C@H](C)[C@@H](O[C@H]2C[C@@](C)(OC)[C@@H](O)[C@H](C)O2)[C@H](C)[C@@H](O[C@@H]2O[C@H](C)C[C@H](NC)[C@H]2O)[C@](C)(O)C[C@@H](C)CN(C)[C@H](C)[C@@H](O)[C@]1(C)O,fold change,[3]; [13],1.02 (inactive)
same,fold change,[3]; [14],1.41
same,cell count,[3]; [15],10700
same,cell count,[3]; [16],10400
same,outcome,[5],inactive
same,z-score,[6],0.37 (inactive)
CCCCCCCCCCCCCCCCCCN(CCCCCCCCCCCCCCCCCC)CCCN(CCO)CCO,fold change,[3]; [13],0.981 (inactive)
same,fold change,[3]; [14],1.42
same,cell count,[3]; [15],10100
same,cell count,[3]; [16],10300
same,outcome,[5],inactive
same,z-score,[6],0.39 (inactive)
CC(C)n1cnc2c(NCc3ccccc3)nc(NCCO)nc21,survival,[7],106 (inactive)
same,fold change,[3]; [13],1.14 (inactive)
same,fold change,[3]; [14],1.24
same,cell count,[3]; [15],2020
same,cell count,[3]; [16],1780
same,fold fluorescence,[8],3.89 [at 153.2 µM] (inactive)
O=C(CCc1ccncc1)NNC(=O)N1Cc2ccccc2Oc2ccc(Cl)cc21,fold change,[3]; [13],1.04 (inactive)
same,fold change,[3]; [14],1.18
same,cell count,[3]; [15],8820
same,cell count,[3]; [16],8460
same,outcome,[5],inactive
same,z-score,[6],-0.355 (inactive)
Cc1nc2n(c(=O)c1CCN1CCC(c3noc4cc(F)ccc34)CC1)CCCC2O (stereo not drawn),inhibition,[1],-4% (inactive)
same,fluorescence ratio (interference),[2],1 (inactive)
same,fold change,[3]; [13],1.04 (inactive)
same,fold change,[3]; [14],0.907
same,cell count,[3]; [15],9980
same,cell count,[3]; [16],9570
same,outcome,[5],inactive
same,remaining NAD,[9],10 nM (inactive)
same,z-score,[6],-0.155 (inactive)
COc1cc(OC)cc(-c2cc3cnc(N)nc3nc2NC(=O)NC(C)(C)C)c1,fold change,[3]; [13],1.04 (inactive)
same,fold change,[3]; [14],2.01
same,cell count,[3]; [15],4510
same,cell count,[3]; [16],4320
same,outcome,[5],inactive
same,z-score,[6],0.34 (inactive)
C=CC(=O)N1CCCC(n2nc(-c3ccc(Oc4ccccc4)cc3)c3c(N)ncnc32)C1 (stereo not drawn),fold change,[3]; [13],0.863 (inactive)
same,fold change,[3]; [14],0.762
same,cell count,[3]; [15],7670
same,cell count,[3]; [16],8890
same,SSMD,[4],2.74
same,cell count,[4],7290
same,plate-normalised HSF1 focus index,[4],1.17 (inactive)
same,z-score,[10]; [17],-0.153 (inactive)
same,z-score,[10]; [18],-0.517
CCCCCCCCCCC/C=C\C/C=C\CCCC(=O)O,survival,[7],98.8 (inactive)
same,fold change,[3]; [13],0.918 (inactive)
same,fold change,[3]; [14],0.921
same,cell count,[3]; [15],5350
same,cell count,[3]; [16],5820
same,fold fluorescence,[8],4.42 (inactive)
Nc1ncnc2c1c(-c1ccc(Oc3ccccc3)cc1)cn2C1CCCC1,period change,[11],0.07 h (inactive)
same,parasite load remaining,[12],28.7% (inactive)
same,viability,[12],78.8%
same,inhibition,[1],2% (inactive)
same,fluorescence ratio (interference),[2],1 (inactive)
same,fold change,[3]; [13],1.28 (inactive)
same,fold change,[3]; [14],0.999
same,cell count,[3]; [15],4440
same,cell count,[3]; [16],3470
same,SSMD,[4],-0.154
same,cell count,[4],6750
same,plate-normalised HSF1 focus index,[4],0.99 (inactive)
same,outcome,[5],inactive
same,z-score,[6],-1.02 (inactive)
COc1ccccc1CN[C@@H]1CCCN[C@@H]1c1ccccc1,fold change,[3]; [13],0.967 (inactive)
same,fold change,[3]; [14],1.32
same,cell count,[3]; [15],9540
same,cell count,[3]; [16],9860
same,outcome,[5],inactive
same,z-score,[6],-0.42 (inactive)
O=C(CCSCc1ccco1)NNC(=O)N1Cc2ccccc2Oc2ccc(Cl)cc21,fold change,[3]; [13],0.969 (inactive)
same,fold change,[3]; [14],0.669
same,cell count,[3]; [15],7850
same,cell count,[3]; [16],8100
same,outcome,[5],inactive
same,z-score,[6],1.58 (inactive)
CCCCC/C=C\C/C=C\CCCCCCCC(N)=O,survival,[7],66.5 (inactive)
same,fold change,[3]; [13],0.981 (inactive)
same,fold change,[3]; [14],1.16
same,cell count,[3]; [15],6200
same,cell count,[3]; [16],6320
same,fold fluorescence,[8],4.31 (inactive)
CCCCCCCCCC(=O)N[C@H](CN1CCOCC1)[C@H](O)c1ccccc1,survival,[7],80.8 (inactive)
same,fold change,[3]; [13],0.988 (inactive)
same,fold change,[3]; [14],1.18
same,cell count,[3]; [15],5550
same,cell count,[3]; [16],5620
same,fold fluorescence,[8],3.25 (active)
CCCCC/C=C\C/C=C\C/C=C\C/C=C\CCCC(=O)O[C@@H](CO)COCCCCCCCCCCCCCCCC,survival,[7],92.7 (inactive)
same,fold change,[3]; [13],0.961 (inactive)
same,fold change,[3]; [14],1.06
same,cell count,[3]; [15],5620
same,cell count,[3]; [16],5840
same,fold fluorescence,[8],5.56 (inactive)
N=C(N)SCCc1ccc(CCSC(=N)N)cc1,period change,[11],-0.135 h (inactive)
same,inhibition,[1],-5% (inactive)
same,fluorescence ratio (interference),[2],0.9 (inactive)
same,fold change,[3]; [13],1.11 (inactive)
same,fold change,[3]; [14],0.636
same,cell count,[3]; [15],5830
same,cell count,[3]; [16],5230
same,SSMD,[4],1.43
same,cell count,[4],7320
same,plate-normalised HSF1 focus index,[4],1.08 (inactive)
COCCCCCCCCCCCC(=O)O,survival,[7],81.7 (inactive)
same,fold change,[3]; [13],0.981 (inactive)
same,fold change,[3]; [14],1.11
same,cell count,[3]; [15],5900
same,cell count,[3]; [16],6020
same,fold fluorescence,[8],7.84 (inactive)
N[C@@H]1CCCC[C@H]1N.O=C(O)C(=O)O.[Pt],parasite load remaining,[12],182% (inactive)
same,viability,[12],134%
same,fold change,[3]; [13],0.972 (inactive)
same,fold change,[3]; [14],1.18
same,cell count,[3]; [15],4570
same,cell count,[3]; [16],4710
same,SSMD,[4],1.36
same,cell count,[4],7520
same,plate-normalised HSF1 focus index,[4],1.09 (inactive)
same,z-score,[10]; [17],0.335 (inactive)
same,z-score,[10]; [18],-0.474
same,z-score,[6],1.01 (inactive)
O=c1[nH]cnc2c1CN=N2,parasite load remaining,[12],22.2% (inactive)
same,viability,[12],60.5%
same,fold change,[3]; [13],0.891 (inactive)
same,fold change,[3]; [14],1.16
same,cell count,[3]; [15],9860
same,cell count,[3]; [16],11100
same,outcome,[5],inactive
same,z-score,[10]; [17],0.591 (inactive)
same,z-score,[10]; [18],0.624
same,z-score,[6],0.315 (inactive)

# — PubChem BioAssay
